Consider nine compounds from PubChem BioAssay (NCATS).

Inconclusive results are not listed. The source made the active and inactive calls. Unless noted, calls follow the shape of the dose curve; as a rule, active = well fitted curve in the direction sought with a large enough effect; inconclusive = small, poorly fitted or top-dose-only effect, or another doubt; inactive = no such curve, though single readings can be large; an effect the other way counts as inactive or inconclusive.

In test [1] the test system is Zika virus NS2B-NS3 protease. Description: Primary screen GU AMC qHTS for Zika virus inhibitors (AID 1347154).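 Also: 0% = no-inhibitor control and -100% = no-enzyme control; nearly all actives have a fitted effect of over 70% in size.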 The method, boiled down: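 Fluorogenic AMC-substrate cleavage by noncovalent NS2B-NS3 protease complex (25 nM, pH 8.0 Tris buffer with Tween 20) followed for 15 minutes at room temperature (~20% conversion). Percent inhibition from ex340/em450 signal change, fitted by 4-parameter Hill equation.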

Test [2] concerns the target Cytochrome P450 3A4 (Homo sapiens) (UniProt P08684). Description: qHTS Assay for Inhibitors and Substrates of Cytochrome P450 3A4 (AID 884). Also: % is scaled to controls: 0 for no effect and ±100 for the full control effect; nearly all actives have a fitted effect of over 50% in size. The method, boiled down:
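Luminescent readout of luciferin produced by CYP3A4 (20 nM) dealkylation of Luciferin-PPXE, 25 uM (its KM). NADPH-driven reaction ran 60 min at RT after 10 min compound preincubation; data scaled to 57 uM ketoconazole as 100% inhibition.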
For orientation: Quantitative high-throughput screening tests each substance at several concentrations.

The nature of test [3]: Confirmation and Secondary Assay for Modulators of Hemoglobin Beta Chain Splicing at IVS2 654 locus (AID 910).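 Also: HeLa cells stably carrying EGFP split by mutant beta-globin IVS2-654 intron; per-well total GFP intensity by laser scanning cytometry after 2-day treatment; % of control where 0% means no effect.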 The essentials: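 Readout: per-well total peak green fluorescence (488 nm ex, 500–520 nm em) from objects 5–250 µm, reflecting correct splicing of an EGFP-654 reporter. Compounds were applied for 2 days at 37 °C to overnight-plated HeLa EGFP-654 cells; controls were DMSO and 500 nM IVS2-654 PNA.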

Test [4] is described as follows: Confirmation and Secondary Assay for Modulators of Hemoglobin Beta Chain Splicing at IVS2 705 locus (AID 930).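 Also: HeLa cells stably expressing the EGFP-705 splicing reporter; % of control where 0% means no effect.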 The essentials:
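Restored EGFP fluorescence after 2-day compound exposure reports splicing correction in IVS2-705 EGFP reporter HeLa cells; positive control was 500 nM splice-blocking PNA oligo. Signal measured as well total peak GFP intensity (488 nm excitation).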

The nature of test [5]: qHTS Assay for Lipid Storage Modulators (AID 1519; calls by dose curve; as to activity change, negative = inhibition: % is scaled to controls: 0 for no effect and ±100 for the full control effect). To be noted: Drosophila S3 cells, BODIPY lipid droplet/cell ratio, laser cytometry, cells loaded with oleic acid; for activity change, negative = inhibition: at 57.5 µM (top of the series). The method, boiled down:
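Cells seeded at 5,000 per well were treated with compounds over a concentration series and loaded with oleic acid (400 uM, as added). Lipid droplet fluorescence (488 nm excitation, 500-530 nm channel) was read by laser-scanning cytometry and normalized to 20 uM Triacsin C.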

The target of test [6] is Furin (Homo sapiens) (UniProt P09958). Description: Furin counterscreen qHTS for Zika virus inhibitors (AID 1347149).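 Also: purified recombinant full-length human furin enzyme at 5 nM; fluorescence gain from furin cutting a BOC-RVRR-AMC peptide substrate over 15 min; top concentration of the series differs between compounds; plate controls were no-inhibitor control for no effect and no-enzyme control for full effect; nearly all actives have a fitted effect of over 70% in size.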 The essentials:
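Counterscreen measures cleavage of 2 microM BOC-RVRR-AMC, below its ~15 microM Km, by 5 nM full-length human furin at pH 7.0 after a 15-min compound preincubation. Inhibition derives from the 15-min fluorescence increase at 37C.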
On the technique in general: The purpose of a counterscreen is to sort out artefacts and off-target activity.

Test [7] can be described thus: Confirmatory screen GU Rhodamine qHTS for Zika virus inhibitors qHTS (AID 1347157). Also: potency is read from the fitted curve at half-maximal effect; nearly all actives have a fitted effect of over 70% in size. The method, boiled down: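 In dose–response format, inhibition of unlinked protease (25 nM) was measured with 1.5 microM bis-peptide Rhodamine110 substrate. Aprotinin served as the intraplate control.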
Test [8] is described as follows: Confirmatory screen NINDS Rhodamine qHTS for Zika virus inhibitors (AID 1347161). Also: potency is read from the fitted curve at half-maximal effect; nearly all actives have a fitted effect of over 60% in size. The essentials: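 Kinetic fluorescence (Ex 480 nm, Em 540 nm) over 15 min with 1.5 microM Rhodamine110 peptide and 25 nM linked protease.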
Test [9] concerns Zika virus NS2B-NS3 protease (linked). Description: 384 well plate NINDS AMC confirmatory qHTS for Zika virus inhibitors (AID 1347163). Also: potency is read from the fitted curve at half-maximal effect; nearly all actives have a fitted effect of over 50% in size. To be noted: Recombinant NS2B-NS3 protease, Ac-VKTGKR-AMC fluorescence. The essentials: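 Enzyme (5, 30 or 60 nM final) first met test compounds for ~15 min. The AMC-tagged peptide Ac-VKTGKR-AMC followed at 30 microM. Fluorescence was then recorded at 25 min and scaled against no-enzyme and no-inhibitor wells.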

The subject of test [10] is Zika virus NS2B-NS3 protease (linked construct). Description: 384 well plate NINDS Rhodamine confirmatory qHTS for Zika virus inhibitors (AID 1347164).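 Also: fluorescence from protease cleavage of Ac-LKRR-rhodamine 110 substrate; potency is read from the fitted curve at half-maximal effect; nearly all actives have a fitted effect of over 65% in size.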 The essentials: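 Linked NS2B-NS3 protease (final 5, 30 or 60 nM) preincubated ~15 minutes with compounds, then 10 microM Ac-LKRR-Rhodamine 110 added. Fluorescence (485/538 nm) read after 25 minutes at room temperature, normalized to no-enzyme and no-inhibitor controls.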

Test [11] in a line: Tertiary RLuc qRT-PCR qHTS assay for Zika virus inhibitors (AID 1347169). Also: nearly all actives have a fitted effect of over 55% in size. Also: potency is read from the fitted curve at half-maximal effect. As to activity change, negative = inhibition: top concentration of the series differs between compounds; % is scaled to controls: 0 for no effect and ±100 for the full control effect. The method, boiled down: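 Vero cells (1,000/well) infected with recombinant ZIKV-RLuc (Cambodian) at MOI 1-2 after compound addition, 48-72 hrs at 37 degrees C. Live-cell Renilla luciferase substrate added; luminescence read after 1-1.5 hrs.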
Test [12] deals with Zika virus NS2B-NS3 protease (unlinked). Description: Optimization of GU AMC qHTS for Zika virus inhibitors: Unlinked NS2B-NS3 protease assay (AID 1347151).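 Also: 0% = no-inhibitor control and -100% = no-enzyme control; nearly all actives have a fitted effect of over 80% in size.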 The essentials:
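Noncovalent NS2B hydrophilic domain–NS3 protease complex (25 nM final) in 10 mM Tris-HCl pH 8.0, 0.01% Tween 20; AMC substrate, room temperature 15 min (~20% conversion); fluorescence change normalized, 4-parameter Hill fit.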

Test [13] in a line: Vero cells viability qHTS for Zika virus inhibitors (AID 1347167). Also: % is scaled to controls: 0 for no effect and ±100 for the full control effect. The method, boiled down:
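Luminescent ATP readout (CellTiter Glo) after 30 min at 37 degrees C gives viability; cells in DMEM + 4% FBS were treated 24 to 48 hours with compound, following overnight attachment.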

Test [14] can be described thus: Confirmatory qHTS for small molecule stabilizers of the endoplasmic reticulum resident proteome: Secreted ER Calcium Modulated Protein (SERCaMP) assay (AID 1508628). Also: potency is read from the fitted curve at half-maximal effect; nearly all actives have a fitted effect of over 40% in size. The method, boiled down:
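GLuc-SERCaMP-expressing SH-SY5Y cells, pretreated 16 h with compound, are challenged with thapsigargin to empty ER calcium stores; after 4 h, coelenterazine is added directly to the medium and luminescence is imaged.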

Test [15] in a line: Cell Viability qHTS for small molecule stabilizers of the endoplasmic reticulum resident proteome (AID 1508629).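 Also: human SH-SY5Y neuroblastoma cells carrying the GLuc-SERCaMP reporter; compound exposure about 46 h in total before the viability read; % is scaled to controls: 0 for no effect and ±100 for the full control effect.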 To be noted: cell viability counter-screen, 100 nM thapsigargin for final 4 h.
Test [16] can be described thus: Primary qHTS for small molecule stabilizers of the endoplasmic reticulum resident proteome: Secreted ER Calcium Modulated Protein (SERCaMP) assay (AID 1508630). Also: potency is read from the fitted curve at half-maximal effect. The essentials: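 The SH-SY5Y reporter protocol was run at 3 concentrations up to 38.3 uM (primary) or 11 concentrations (follow-up): 16 h compound, 100 nM thapsigargin for 4 h, then extracellular luciferase luminescence.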

Where [17] appears, read: measured here: cell count channel max response.
Setting [18] is: measured here: lipid channel max response.

Sequence of Furin (Homo sapiens) (P09958 whole entry, looked up): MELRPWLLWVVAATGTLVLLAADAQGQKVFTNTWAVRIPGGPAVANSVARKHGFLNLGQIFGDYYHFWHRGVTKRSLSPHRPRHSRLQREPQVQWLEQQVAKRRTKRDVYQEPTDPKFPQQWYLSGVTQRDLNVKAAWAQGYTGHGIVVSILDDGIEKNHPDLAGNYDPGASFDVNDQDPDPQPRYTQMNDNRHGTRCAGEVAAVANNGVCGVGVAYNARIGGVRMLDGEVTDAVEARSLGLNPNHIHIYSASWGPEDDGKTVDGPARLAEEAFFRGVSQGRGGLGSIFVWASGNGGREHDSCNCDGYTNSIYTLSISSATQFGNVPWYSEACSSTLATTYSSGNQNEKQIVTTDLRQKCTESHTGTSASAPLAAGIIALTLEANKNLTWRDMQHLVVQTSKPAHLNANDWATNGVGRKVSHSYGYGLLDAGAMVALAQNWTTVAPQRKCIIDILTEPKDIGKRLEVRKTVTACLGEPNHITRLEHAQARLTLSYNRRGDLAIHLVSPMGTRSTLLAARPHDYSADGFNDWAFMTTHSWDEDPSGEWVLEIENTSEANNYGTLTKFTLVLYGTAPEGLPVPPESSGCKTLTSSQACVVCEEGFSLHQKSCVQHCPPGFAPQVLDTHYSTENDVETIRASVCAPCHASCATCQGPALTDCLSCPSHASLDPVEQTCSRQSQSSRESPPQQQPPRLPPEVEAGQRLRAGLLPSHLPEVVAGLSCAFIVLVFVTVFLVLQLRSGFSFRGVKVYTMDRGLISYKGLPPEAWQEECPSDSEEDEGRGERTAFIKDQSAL
Sequence of Cytochrome P450 3A4 (Homo sapiens) (P08684 whole entry, looked up): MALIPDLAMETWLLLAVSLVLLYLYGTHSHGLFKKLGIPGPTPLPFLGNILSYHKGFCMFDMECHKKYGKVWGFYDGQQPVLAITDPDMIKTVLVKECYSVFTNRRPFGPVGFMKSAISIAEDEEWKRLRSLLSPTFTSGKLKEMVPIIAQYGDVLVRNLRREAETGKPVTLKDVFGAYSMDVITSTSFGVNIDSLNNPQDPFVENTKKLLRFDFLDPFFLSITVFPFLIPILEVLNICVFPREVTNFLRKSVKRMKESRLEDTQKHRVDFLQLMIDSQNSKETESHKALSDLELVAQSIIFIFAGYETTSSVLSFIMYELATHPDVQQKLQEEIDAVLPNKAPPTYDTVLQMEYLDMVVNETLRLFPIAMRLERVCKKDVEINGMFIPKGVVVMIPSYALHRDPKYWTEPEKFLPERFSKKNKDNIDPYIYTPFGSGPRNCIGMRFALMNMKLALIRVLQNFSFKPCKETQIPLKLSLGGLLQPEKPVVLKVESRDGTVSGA

For the compound `CC1OC(=O)[C@@H](C(C)C)NC(=O)C(C(C)C)OC(=O)[C@H](C(C)C)NC(=O)C(C)OC(=O)[C@@H](C(C)C)NC(=O)C(C(C)C)OC(=O)[C@H](C(C)C)NC(=O)C(C)OC(=O)[C@@H](C(C)C)NC(=O)C(C(C)C)OC(=O)[C@H](C(C)C)NC1=O` (some centres not stated), the Potency result in test [1] is “inactive”.

With `O=c1c(O)c(-c2ccc(O)c(O)c2)oc2c(O)c(O)cc(O)c12`, the Potency entry in test [2], in test [3] and in [6] was “inactive” each time. For the same compound, the outcome in [4] was inactive. Also, the activity change, negative = inhibition in test [5] was 10.8% (inactive); in test [11], 35.9% [at 5.25 µM] (inactive). In addition, the max response in [5] (setting [17]) is -1.92%; in [5] (setting [18]), 12.9%. Also, the Potency was 22.4 µM (active) in test [7], 11.2 µM (active) in test [8], 158 µM (active) in test [9] and 100 µM (active) in test [10].

Consider `C(=C\c1ccccc1)/CN1CCN(CCOC(c2ccccc2)c2ccccc2)CC1`, for which the Potency result in test [1] is “inactive”.

Turning to `NC(=O)[C@H](Cc1ccccc1)NC(=O)[C@H](Cc1c[nH]c2ccccc12)NC(=O)[C@@H]1CCCN1C(=O)[C@@H](N)Cc1ccc(O)cc1`, in test [1], the activity change, negative = inhibition is 11.2% [at 6.83 µM] (inactive).

For the compound `CC1O[C@@H](O[C@@H]2C(O)C[C@H](O[C@@H]3C(O)C[C@@H](OC4CC[C@@]5(C)C6CC[C@]7(C)C(C8=CC(=O)OC8)CC[C@@]7(O)C6CC[C@@H]5C4)OC3C)OC2C)CC(O)[C@H]1O` (some centres not stated), in test [5], the activity change, negative = inhibition was 3.23% (inactive). In addition, the results for the max response in [5] (setting [17]) and in test [5] (setting [18]) were 20.2% and 25.7%, respectively. Further, the Potency entry in test [6] and in test [13] was “inactive” each time. The compound was called inactive in [12]. In [11], the Potency is 0.208 µM (active).

Take `CCCCCCC(C)(C)c1cc(OC)c2c(c1)OC(C)(C)[C@@H]1CC=C(C)C[C@@H]21`: in test [1], the Potency entry is “inactive”.

Turning to `CN1CC[C@@]23CCCCC2C1Cc1ccc(O)cc13` (some centres not stated), the Potency entry in test [6], in test [13] and in test [11] was “inactive” in each case. For the same compound, in test [12], the outcome was inactive. The Potency in test [14] is 3.98 µM (active); in test [16] it was 35.5 µM (active). Moreover, the max response in [15] was 30% (inactive).

Regarding `C[C@]12CCC3C(CC[C@H]4C[C@H](O)CC[C@]34C)[C@@H]1CC[C@@H]2C(=O)CO` (some centres not stated), in test [1], the Potency result is “inactive”.

Turning to `Cc1c(C(=O)c2cccc3ccccc23)c2cccc3c2n1[C@@H](CN1CCOCC1)CO3`, the Potency entry in test [1] was “inactive”.
